# Compound activity deposited in PubChem by National Center for Advancing Translational Sciences (NCATS).
# DT40 TDP1 no CPT = qHTS for Inhibitors of human tyrosyl-DNA phosphodiesterase 1 (TDP1): qHTS in cells in absence of CPT. DT40 Tdp1-/- hTDP1 cells, no CPT, ATP luminescence, 48 h. Potency, µM (titrated, usually from 46.2 µM), most hits filed as inhibitors. 15% of 420,000 active; note: nearly all actives have a fitted effect of over 55% in size
#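 DT40 Tdp1-/-;hTDP1 cells, no CPT (DMSO vehicle only), 400 cells/well; compounds pin-transferred; ≥48 hr, 37 °C; CellTiter-Glo 30 min RT dark, luminescence read.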
# DT40 TDP1 CPT = growth inhibition of DT40 Tdp1-/-;hTDP1 cells with camptothecin (screen for TDP1 inhibitors) | chicken DT40 Tdp1-/-;hTDP1 cells + 20 nM CPT, ATP luminescence, 48 h | Potency, µM (doses to about 46.2 µM), actives largely listed as inhibitors | 12% of 420,000 active; note: nearly all actives have a fitted effect of over 55% in size
#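 Chicken DT40 Tdp1-/- cells stably complemented with human TDP1 were seeded at 400 cells/well in medium containing 20 nM camptothecin, exposed to pin-transferred compounds, and grown at 37 °C for at least 48 hr. Viability was read as ATP luminescence.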
# D3 antag = antagonists of human D3 dopamine receptor; 2.5% of 360,000 active; D3R cells, DiscoveRx beta-arrestin luminescence, antagonist mode; hits give low values; AID 652054; P35462; max response, negative = inhibition, %; in the data active = max response below about -50%; inconclusive = no clear call, values can overlap the other calls
# Target sequence (P35462 whole entry, looked up): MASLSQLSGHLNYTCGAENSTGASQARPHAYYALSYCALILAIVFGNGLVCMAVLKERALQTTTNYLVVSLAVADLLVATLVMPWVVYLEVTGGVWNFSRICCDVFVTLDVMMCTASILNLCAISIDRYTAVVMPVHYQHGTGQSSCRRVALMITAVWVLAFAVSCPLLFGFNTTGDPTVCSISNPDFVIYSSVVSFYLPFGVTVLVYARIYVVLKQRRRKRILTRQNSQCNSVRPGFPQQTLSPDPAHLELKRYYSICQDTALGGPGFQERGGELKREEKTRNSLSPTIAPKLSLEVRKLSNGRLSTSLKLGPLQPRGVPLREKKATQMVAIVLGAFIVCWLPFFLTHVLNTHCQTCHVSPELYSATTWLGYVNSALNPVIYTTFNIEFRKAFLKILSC
#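 Cells expressing the human receptor were seeded at 1500 cells/well, incubated overnight at 37 degrees C in 5% CO2, then exposed to library compounds with dopamine controls for 90 minutes at 37 degrees C before luminescent detection.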
# DRD3 agonist = activates the human D3 dopamine receptor. P35462. D3R DiscoveRx beta-arrestin cells, luminescence, 90 min. max activation, %. 0.58% of 410,000 active; in the data active = max activation above about 30%
#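 Agonist mode: compounds and dopamine controls were applied to plated cells for 90 min at 37 degrees C after an overnight attachment at 1500 cells/well. Luminescent read-out followed 30 - 60 minutes at room temperature with DiscoveRx detection reagent.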
# ClpP mod = qHTS Assay for Activators of ClpP; ATP-dependent Clp protease proteolytic subunit (Bacillus subtilis (strain 168)), P80244; purified B. subtilis ClpP, FRET peptide cleavage, 20 min; Potency, µM (doses to about 57.5 µM); 1.9% of 340,000 active; active = well fitted falling curve with a large enough effect; inconclusive = small, poorly fitted or top-dose-only effect; inactive = no such curve, though single readings can be large or run the other way; note: the source files actives as falling curves though it sought activators and does not explain the sign; nearly all actives have a fitted effect of over 65% in size
# Target sequence (P80244 whole entry, looked up): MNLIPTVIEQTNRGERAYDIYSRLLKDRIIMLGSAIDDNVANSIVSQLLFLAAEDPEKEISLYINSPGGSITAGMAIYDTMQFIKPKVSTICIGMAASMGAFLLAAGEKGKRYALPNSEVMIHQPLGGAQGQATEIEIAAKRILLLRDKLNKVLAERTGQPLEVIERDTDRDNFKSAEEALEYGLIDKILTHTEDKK
#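 Purified B. subtilis ClpP, 10 microg/mL final in Tris/HCl pH8 with KCl, BSA, glycerol and Tween-20, cleaved an Abz/nitrotyrosine-quenched decapeptide. Fluorescence (ex 320, em 430) was read at 0 and 20 min at room temperature. Delta was normalized to 5.8 microM ADEP and DMSO/no-enzyme controls.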
# IL1B secr inh = blocks inflammasome-driven IL-1 beta release | THP-1 LPS/ATP IL-1B secretion, AlphaLISA, 16 h; hits give low values | activity change, % at 57.5 µM | 4.7% of 360,000 active; in the data active = activity change below about -50%; inconclusive = mostly about -30% to -49%
#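 THP-1 cells pretreated 1 hr with compounds (up to 57.5 uM final), then stimulated with LPS (250 ng/mL final) plus ATP (1.25 mM final); secreted IL-1B measured by AlphaLISA after 16 hr, decreased signal indicating inhibition.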
# Numbers stand for hits; n = inactive; u = inconclusive; x = not tested or not shown; ! = not confirmed by another sample; [ ] = dose if it differs, or a comment. Sampled rows, rich in hits. Any-hit rate of the full collection: about 21%. Unless noted, calls come from the whole dose curve; as a rule, active = well fitted inhibition curve with a large enough effect; inconclusive = small, poorly fitted or top-dose-only effect; inactive = flat fitted curve, though single readings scatter.
SMILES,DT40 TDP1 no CPT,DT40 TDP1 CPT,D3 antag,DRD3 agonist,ClpP mod,IL1B secr inh
Cc1sc2ncnc(Sc3ccccc3C(=O)Nc3ccc(C#N)cc3)c2c1C,21µM,21µM,n,n,n,n
CC(C)(C)N(NC(=O)Nc1ccccc1)C(=O)c1ccccc1,n,n,n,n,n,n
N#Cc1cccc(NC(=O)N2CCC(c3nc4c(nnn4Cc4cccc(Cl)c4)c(=O)[nH]3)CC2)c1,n,n,n,n,n,-63
CC(/C=C1\SC(=Nc2cccnc2)NC1=O)=C\c1ccccc1,2.9µM,4.1µM,n,n,n,n
COCCn1c(=O)c(C)nc2cnc(Oc3cccc(Cl)c3)nc21,n,n,x,x,x,x
Cc1cccc(N2C(=O)N(c3ccccc3C)C3CS(=O)(=O)CC32)c1 (configuration not stated),n,n,-52.7,n,28.2µM,n
CCCCNc1ncnc2c1cnn2-c1ccccc1,2.6µM,2.3µM,n,n,n,n
C=C1CCC[C@]2(C)C[C@H]3OC(=O)C(CN[C@@H](C)c4ccccc4)[C@H]3CC12 (some centres not stated),u,u,n,n,x,-86.9
O=C(NCCc1ccccc1)C1CCN(Cc2cc3ccccc3n2Cc2ccccc2)CC1,20.6µM,u,x,n,u,x
Cc1ccc(Cl)cc1NC(=O)CCS(=O)(=O)c1cccc2nonc12,u,14.6µM,n,n,x,n
Cc1cccc2cc(C(c3nnnn3C(C)(C)C)N(Cc3ccco3)CC3CCCO3)c(=O)[nH]c12 (configuration not stated),u,u,n,n,n,u
CCn1c(-c2ccc(-c3ccccc3)cc2)c[nH]c1=S,u,u,n,n,u,n
CN(C)CCCN(C(=O)c1ccc2ccccc2c1)c1nc2cc3c(cc2s1)OCO3,u,21µM,n,n,n,-93
Cc1ccc(NC(=S)N2CCC(c3ccccc3)C2)c(Cl)c1 (configuration not stated),u,u,n,n,x,n
COc1ccccc1C(=O)NNC(=O)c1ccc(O)cc1,n,n,n,n,n,n
COc1ccc(NC(=O)Cn2cc(C(=O)c3ccc(C)c(C)c3)c(=O)c3cc(OC)ccc32)cc1,n,n,x,n,n,x
Cc1ccc(-c2nnn3c2nc(NCCc2ccccc2)c2ccccc23)cc1,n,n,x,n,n,x
Cc1ccc(Cn2c(C(=O)O)c(CNCc3ccc(C)o3)c3ccc(C)cc32)cc1,u,u,x,n,n,x
COC(=O)[C@@H]1CCCN1S(=O)(=O)Cc1ccccc1,n,n,x,x,n,x
O=C1N[C@@H](c2ccccc2)COC(=O)[C@H](Cc2ccc(F)cc2)C/C=C\C[C@H]1CC(=O)N(CCO)Cc1ccccc1,n,n,n,n,n,n
Nc1nonc1C(=O)NCCNCc1cc(Br)ccc1OCc1ccc(F)cc1,10µM,10µM,n,n,n,-65
COc1ccc(-c2csc(NC(=O)C3CC(=O)N(Cc4ccccc4)C3)n2)cc1OC (configuration not stated),u,u,n,n,n,-59
O=C(Nc1ccc(F)cc1)Nc1nnc(-c2ccncc2)s1,21µM,u,n,n,n,n
Cc1ccc(NC(=O)C(=O)NCC(c2cccnc2)N2CCN(C)CC2)cc1F (configuration not stated),n,n,x,n,n,x
Cn1cc(CCCC(=O)NCc2ccc(F)cc2)c2ccccc21,21µM!,u,n,n,n,n
SMILES,DT40 TDP1 no CPT,DT40 TDP1 CPT,D3 antag,DRD3 agonist,ClpP mod,IL1B secr inh
C=CCN(Cc1ccc(Br)s1)C(=O)c1ccc(OCc2c(C)noc2C)cc1,16.4µM,u,n,n,n,n
COc1ccc(C(=O)COC(=O)[C@@H](NS(=O)(=O)c2ccccc2)C(C)C)cc1,u,n,n,n,n,n
O=C(CCN1C(=O)/C(=C/c2ccccc2)SC1=S)N[C@@H](CO)Cc1ccccc1,10.3µM,18.4µM,n,n,n,-60.8
CC1CCN(S(=O)(=O)c2ccc3[nH]cc(C(=O)NCCN4CCOCC4)c(=O)c3c2)CC1,u,u,u,n,25.1µM,n
CCc1ccc(CNC(=O)c2ccc(-c3nc(CSc4ccc(C)cc4)c(C)o3)cc2)cc1,n,n,x,n,n,x
Cc1[nH][nH]c(=O)c1C(c1ccc(O)c([N+](=O)[O-])c1)c1c(C)[nH][nH]c1=O,u,n,n,n,n,n
COC(=O)c1ccc(NC(=O)CN(C2CCCCC2)S(C)(=O)=O)cc1,n,u,n,n,0.708µM,n
CCN(CC)C(=O)c1cccc(-c2csc(C(O)c3ccccc3)n2)c1 (configuration not stated),23µM,u,n,n,n,n
CCCC(=O)c1cc(F)c(N2CCN(S(=O)(=O)c3ccccc3)CC2)cc1C,11µM,16µM,n,n,n,-59
C=CCn1c(C)cc(C(=O)CN2NS(=O)(=O)c3ccccc3C2=O)c1C,3.7µM,4.6µM,n,n,n,n
CC1CCN(S(=O)(=O)c2ccc3c(c2)CCC(=O)N3CC(=O)Nc2cccc(C#N)c2)CC1,u,u,x,n,n,x
COc1cc2nc(N3CCCC(O)C3)c(CNCc3ccccc3F)cc2c(OC)c1OC (configuration not stated),n,n[9.04 µM],x,x,x,x
O=C(CSc1nc2nn(-c3ccccc3)c(=O)c-2c2n1CCCCC2)NCCCc1ccccc1,n,n,n,n,x,-60
Cc1ccc(C(=O)NCCCc2ccccc2)c(Cl)c1,n,n,n,n,x,n
CCN(C(=O)CCn1cnc2onc(-c3ccc(F)cc3)c2c1=O)c1ccc(OC)cc1,18.4µM,16.4µM,x,n,n,x
COc1ccc(NC(=O)COC(=O)c2ccc(S(=O)(=O)N3CCCCCC3)cc2)c(OC)c1,n,n,n,n,n,n
COc1ccc(S(=O)(=O)n2nc(C)c(S(=O)(=O)N3CCC(C)CC3)c2C)cc1OC,n,n,x,n,n,x
COc1ccccc1N1CCN(CCCCN2C(=O)C3CCCN3C2=O)CC1 (configuration not stated),n,n,-87,n,x,n
C=CCN1C(=O)/C(=C/N(C)C)S/C1=N\S(=O)(=O)c1cccs1,n,n,n,n,n,n
COc1ccc(-c2nc(-c3ccncc3)no2)c(OC)c1,u,n,n,n,n,n
COc1ccc(-c2cccc(NC(=O)COc3ccc(Cl)cc3)c2)nn1,n,n,n,n,n,n
